Laboratory results taken from the supplement of paper PMC13380429.

System: Vero E6 infected with SARS-CoV-2
Assay: inhibition of SARS-CoV-2 cytopathic effect; higher = more antiviral protection, active = above 15
Settings: 48 h

Measured: inhibition of SARS-CoV-2 cytopathic effect

CN[C@H]1CC[C@@H](c2ccc(Cl)c(Cl)c2)c2ccccc21
inactive: 1 nM -7.46% | 8.33 nM 3.54% | 100 nM 8.81% | 833.33 nM -0.02% | 10000 nM 12.1%

CCCCCCCCCCCCCCCCOP(=O)([O-])OCC[N+](C)(C)C [miltefosine]
inactive: 1 nM -3.26% | 8.33 nM -0.08% | 100 nM 0.27% | 833.33 nM 0.17% | 10000 nM 3.55%

COc1ccc(CN2CCN(C(c3ccc(F)cc3)c3ccc(F)cc3)CC2)c(OC)c1OC [lomerizine]
inactive: 1 nM 1.2% | 8.33 nM -4.42% | 100 nM -2.46% | 833.33 nM -4.97% | 10000 nM -3.64%

CNCc1ccc(-c2[nH]c3cc(F)cc4c3c2CCNC4=O)cc1 [rucaparib]
inactive: 1 nM 1.82% | 8.33 nM 5.76% | 100 nM 7.61% | 833.33 nM 5.18% | 10000 nM 0.16%
